According to PubChem BioAssay (EPA / NIEHS):
Active and inactive are the calls of the source. How the source made its calls: active means hit-call score of the fitted dose curve at least 0.9, where 1 is the maximum; inactive means score below 0.9.

The compounds below were run against Transcriptional activator Myb (Homo sapiens) (UniProt P10242) (assay: ATG_Myb_CIS: Attagene CIS-FACTORIAL HepG2 Assay for human Myeloblastosis (Myb) Proto-Oncogene Transcription Factor (AID 2282986)). Settings: HepG2 Attagene CIS-FACTORIAL Myb reporter transcription; actives raise or lower the signal.
Description: ATG_CIS is a cell-based, multiplexed-readout assay that uses HepG2, a human liver cell line, with measurements taken at 24 hours after chemical dosing in a 24-well plate.ATG_Myb_CIS is one of 52 assay component(s) measured or calculated from the ATG_CIS assay. It is designed to make measurements of mRNA induction, a form of inducible reporter, as detected with fluorescence intensity signals by Reverse transcription polymerase chain reaction (RT-PCR) and Capillary electrophoresis technology.Data from the assay component ATG_Myb_CIS was analyzed into 1 assay endpoint. This assay endpoint, ATG_Myb_CIS, was analyzed with bidirectional fitting relative to DMSO as the negative control and baseline of activity. Using a type of inducible reporter, measures of mRNA for gain or loss-of-signal activity can be used to understand the reporter gene at the transcription factor-level as they relate to the gene MYB. Furthermore, this assay endpoint can be referred to as a primary readout, because this assay has produced multiple assay endpoints where this one serves a reporter gene function. To generalize the intended target to other relatable targets, this assay endpoint is annotated to the dna binding intended target family, where the subfamily is MYB proteins.
Human liver HepG2 cells are transiently transfected with multiple reporter transcription units (MRTUs) in 6-well plates using FuGene 6 reagent (Roche; 3 ml FuGene/1 mg DNA). The MRTU constructs are regulated by a cis-regulating element (promoter). […] A major difference between the CIS and TRANS system is that in CIS activities of endogenous TFs are measured, whereas the TRANS assay evaluates changes in activities of exogenous, chimeric NR-Gal4 proteins. […] At the end of 24 hour incubation, total RNA was isolated using TriZol reagent (Invitrogen). The isolated RNA is then reverse-transcribed using oligo(dT) primer and Mo-MLV reverse transcriptase (Invitrogen) with DNAse I (Ambion) treatment for 30 min. The one-tenth of the produced cDNA was amplified by PCR using Taq DNA polymerase (Invitrogen) and two reporter sequence-specific primers. The PCR products were fluorescently labeled by primer extension with 6-arboxyfluorescein (6-FAM) 5'-labeled reporter sequence-specific primer (2 min at 95 C, 20 s at 68 C and 10 min at 72 C) and these products were digested with 5U of HpaI (New England Biolabs) for 2h at 37 C. The fragments were purified using Qiaquick PCR columns (Qiagen), analyzed on an ABI 3130xL genetic analyzer (Applied Biosystems) with peak positions identified by using a set of X-rhodamine (ROX)-labeled MapMarker1000 molecular weight standards (BioVentures). The raw capillary electrophoresis data was processed using Attagraph software (Attagene).

Sequence of Transcriptional activator Myb (Homo sapiens) (P10242 whole entry, looked up): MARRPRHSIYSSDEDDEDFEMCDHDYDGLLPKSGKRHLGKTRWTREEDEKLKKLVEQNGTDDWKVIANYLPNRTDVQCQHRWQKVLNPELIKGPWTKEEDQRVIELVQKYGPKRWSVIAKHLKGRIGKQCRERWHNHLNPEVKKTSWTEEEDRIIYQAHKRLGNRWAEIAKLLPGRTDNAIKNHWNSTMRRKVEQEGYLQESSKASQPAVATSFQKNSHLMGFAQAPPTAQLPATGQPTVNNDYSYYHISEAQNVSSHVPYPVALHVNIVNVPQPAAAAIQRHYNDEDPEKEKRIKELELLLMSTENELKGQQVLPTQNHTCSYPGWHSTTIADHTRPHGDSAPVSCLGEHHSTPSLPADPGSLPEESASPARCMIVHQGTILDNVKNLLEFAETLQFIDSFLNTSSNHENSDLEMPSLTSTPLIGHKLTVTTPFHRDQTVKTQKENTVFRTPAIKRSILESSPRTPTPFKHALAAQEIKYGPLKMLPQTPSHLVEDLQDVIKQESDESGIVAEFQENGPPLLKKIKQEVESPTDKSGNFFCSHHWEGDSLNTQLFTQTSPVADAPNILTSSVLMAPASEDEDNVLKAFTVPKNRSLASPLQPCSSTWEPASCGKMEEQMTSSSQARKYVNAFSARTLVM

| Structure (SMILES) | outcome | AC50 |
| --- | --- | --- |
| CC(C)(O)c1coc(S(=O)(=O)NC(=O)Nc2c3c(cc4c2CCC4)CCC3)c1 | inactive |  |
| COc1ccc2sc(C(=O)Nc3nnn[nH]3)c(OC(C)C)c2c1 | inactive |  |
| CC(=O)OC[C@H]1O[C@@](COC(C)=O)(O[C@H]2O[C@H](COC(C)=O)[C@@H](OC(C)=O)[C@H](OC(C)=O)[C@H]2OC(C)=O)[C@@H](OC(C)=O)[C@@H]1OC(C)=O | inactive |  |
| CN(C)c1ccc(N=NS(=O)(=O)O)cc1 | inactive |  |
| Cc1ccc(C)c(O)c1 | inactive |  |
| O=c1[nH]c2ccc(S(=O)CCN3CCC(Cc4ccc(F)cc4)CC3)cc2o1 (stereo not given) | inactive |  |
| C1N2CN3CN1CN(C2)C3 | inactive |  |
| O=C(NS(=O)(=O)/C=C/c1ccccc1)c1ccc(F)cc1Cl | inactive |  |
| CC[C@H]1OC(=O)[C@H](C)[C@@H](O[C@H]2C[C@@](C)(OC)[C@@H](O)[C@H](C)O2)[C@H](C)[C@@H](O[C@@H]2O[C@H](C)C[C@H](N(C)C)[C@H]2O)[C@](C)(O)C[C@@H](C)C(=O)[C@H](C)[C@@H](O)[C@]1(C)O | inactive |  |
| Cn1c(=O)c2c(ncn2C)n(C)c1=O | inactive |  |
| CC(C)c1cccc(C(C)C)c1N1C(=O)c2ccc(O)cc2C1=O | inactive |  |
| CCN(C(=O)c1cc(C)cc(OC[C@H](C)Nc2ccncc2)c1)C(C)C | inactive |  |
| CCCCC(CC)COC(=O)c1ccc(C(=O)OCC(CC)CCCC)cc1 (stereo not given) | inactive |  |
| CC1(C)C(=O)N(Br)C(=O)N1Br | inactive |  |
| On1ccccc1=S | inactive |  |
| CC(C)CCO | inactive |  |
| Cc1ccc(O)cc1 | inactive |  |
| Cc1ccc(S(=O)(=O)O)cc1C | inactive |  |
| CCCN(C1CCN(C(=O)C2CCNCC2)CC1)[C@@H]1CCc2ccc(OC)cc2C1 | inactive |  |
| Cn1c(=O)cc(Oc2ccc(F)cc2F)c2cnc(NCC(C)(C)O)nc21 | inactive |  |

| Structure (SMILES) | outcome | AC50 |
| --- | --- | --- |
| O=C(O)c1cccc(N(Cc2cccnc2)c2ccc(OC(F)F)c(OC(F)F)c2)c1 | inactive |  |
| CC(C)=CCCC(C)=CC=O | inactive |  |
| O=C(O)c1cccc(Oc2ccccc2)c1 | inactive |  |
| COC(=O)CC(=O)OC | inactive |  |
| O=c1n(CC2CO2)c(=O)n(CC2CO2)c(=O)n1CC1CO1 (stereo not given) | inactive |  |
| Nc1ccc(Nc2ccccc2)cc1 | inactive |  |
| CCOC(=O)COc1ccc2c(c1)CC(NCC(O)c1cccc(Cl)c1)CC2 (stereo not given) | inactive |  |
| CCc1cc(SCc2sc(-c3ccc(C(F)(F)F)cc3)nc2CN2CCN(c3ccc(OC)cc3)CC2)ccc1OCC(=O)O | inactive |  |
| Cc1ccc(N)cc1O | inactive |  |
| C=CC(=C)CCC=C(C)C | inactive |  |
| CC[C@H](C)C(=O)O[C@H]1C[C@@H](C)C=C2C=C[C@H](C)[C@H](CC[C@@H]3C[C@@H](O)CC(=O)O3)[C@H]21 | inactive |  |
| CCOc1cccc(-n2cc(C(=O)N3CCN(c4cc(C(=O)O)c5ccccc5c4)CC3)nc2-c2ccc(C)cc2)c1 |  | 152 µM (active) |
| COCCOc1cc2cc(C(=O)NC3CCN(C(C)C)CC3)n(CC(=O)Nc3ccc(Cl)cn3)c2cn1 | inactive |  |
| Cc1[nH]cnc1C[C@H]1CCc2c(C)c3ccccc3n2C1=O | inactive |  |
| COc1ccc(-n2nc(C(F)F)cc2-c2ccc(S(C)=O)cc2)cc1 (stereo not given) | inactive |  |
| CC(=O)c1ccc2c(c1)[C@H](NC(=O)c1ccc(F)cc1)[C@@H](O)C(C)(C)O2 | inactive |  |
| C[C@](N)(Cc1ccc(O)c(O)c1)C(=O)O | inactive |  |
| COc1ccc(/C=C/S(=O)(=O)NC(=O)c2ccc(C)cc2Cl)cc1 | inactive |  |
| COC(=O)c1ccccc1O | inactive |  |
| CC(C)=CCCC(C)CCO (stereo not given) | inactive |  |
